# Measurements from PubChem BioAssay AID504832 (National Center for Advancing Translational Sciences (NCATS), 2011).
# Among all 310,000 compounds or so, about 18,000 (5.8%) were called active. Where a call stands in place of a potency, no number is given. About 22% were inconclusive and are not listed. Calls follow the shape of the dose curve; as a rule, active = well fitted inhibition curve with a large enough effect; inconclusive = small, poorly fitted or top-dose-only effect, or another doubt; inactive = no such curve, though single readings can be large or run the other way. Many of the other results were omitted from the sample, so actives are more common in it than they were.
# Experiment: Primary qHTS for delayed death inhibitors of the malarial parasite plastid, 48 hour incubation
# Conditions: P. falciparum luciferase growth in erythrocytes; series mostly up to 28.7 µM
# Procedure, shortened: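 First compound was added to culture medium, then infected red cells at 0.1% parasitemia and 2% hematocrit (final). After incubation at 37 C under 5% CO2, luciferase detection reagent was dispensed and light output recorded.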
# Potency is read from the fitted curve at half-maximal effect.
SMILES,Potency,"activity change, negative = inhibition"
CCOCCCNC(=O)C1(O)c2cc(Br)ccc2NC(=O)N1c1ccc(C)c(C)c1 (stereo not given),–,-7.48% [at 0.00184 µM] (inactive)
Cc1cccn2c(=O)c(/C=C3\SC(=S)N(CC(C)C)C3=O)c(NCCCOC(C)C)nc12,inactive,–
CC(C)Cc1nc(Nc2ccc(S(=O)(=O)N3CCCC3)cc2)c2nnn(Cc3ccccc3)c2n1,4.65 µM (active),–
Cc1ccc(S(=O)(=O)N(C)CC(=O)NCC(c2ccc(F)cc2)N2CCOCC2)cc1 (stereo not given),9.28 µM (active),–
CC1(C)CC(=O)C2=C(C1)Nc1cc(C(=O)c3ccccc3)ccc1NC2c1ccccn1 (stereo not given),inactive,–
Cn1c(-c2ccc(F)cc2)cc2onc(-c3ccccc3Cl)c2c1=O,inactive,–
COc1ccccc1/C=N/N1CCN(Cc2ccccc2Cl)CC1,inactive,–
CC1(NC(=O)CCS(=O)(=O)c2ccc(Cl)cc2)CCS(=O)(=O)C1 (stereo not given),inactive,–
O=C1NCCn2nc3ccccc3c21,inactive,–
Cc1ccc(OCC(=O)NNC(=S)NCc2ccccc2)cc1,inactive,–
Cc1ccc(N(Cc2cc(=O)[nH]c3ccccc23)C(=O)CCl)cc1,9.28 µM (active),–
Cc1c(Cl)cccc1NC(=O)CCC(=O)N/N=C/c1ccco1,inactive,–
COc1ccc(OC)c(C(=O)NC(CC(N)=O)c2ccc(N3CCC(N4CCCCC4)CC3)c([N+](=O)[O-])c2)c1 (stereo not given),inactive,–
CCCCNC(=O)CN1C(=O)NC(Cc2ccccc2)(Cc2ccccc2)C1=O,inactive,–
CCOC(=O)C1(Cc2cccc(OC)c2)CCN(Cc2csc(C(C)=O)c2)CC1,inactive,–
CSc1ncccc1C(=O)NCc1ccccc1Cl,inactive,–
CC(=O)c1c(C)[nH]c(C(=O)OCC(=O)Nc2c(C)cccc2C)c1C,inactive,–
O=C(O)Cc1ccc(-c2ccccc2)cc1,inactive,–
CCOC(=O)C1CN(S(=O)(=O)c2ccc(OC)cc2)c2cc(Cl)ccc2O1 (stereo not given),–,-15.5% [at 0.00184 µM] (inactive)
CCc1ccc(NC(=O)Cn2ncn3c(cc4ccccc43)c2=O)cc1,inactive,–
COc1ccccc1N(C)S(=O)(=O)c1ccc(Cl)c(C(=O)N2CCC(C(N)=O)CC2)c1,inactive,–
CC(=O)C1=C(C)NC(C)=C(C(C)=O)C1c1cn(-c2ccccc2)nc1-c1cccs1,14.7 µM (active),–
CCN(CC(=O)NCCc1ccccc1)S(=O)(=O)c1ccccc1,inactive,–
CCC1=Nc2cc(C(=O)NCCN3CCCC3)ccc2Sc2ccc(C)cc21,10.4 µM (active),–
Cc1cc(C)c(S(=O)(=O)N2CCC(C(=O)OCc3c(C)noc3C)CC2)c(C)c1,11.7 µM (active),–
Cc1cc(-c2ccc(C)c(S(=O)(=O)Nc3ccc(S(N)(=O)=O)cc3)c2)on1,inactive,–
O=C(Nc1ccc(NC(=O)c2ccccc2F)cc1)c1ccccc1F,inactive,–

SMILES,Potency,"activity change, negative = inhibition"
COCc1cc(C)n(CC(=O)NCC2CCCO2)c(=O)c1C#N (stereo not given),inactive,–
COC(=O)c1ccc(NS(=O)(=O)c2cc3c4c(c2)C(C)C(=O)N4CCC3)cc1 (stereo not given),inactive,–
COc1ccc(C(=O)NC2CC2)cc1OC1CCN(C/C=C/c2ccccc2)CC1,inactive,–
CNC(=O)c1sc(NCc2ccccc2OC)nc1C,inactive,–
O=C(NCCS(=O)(=O)N1CCN(c2ccc(F)cc2)CC1)c1ccc2c(c1)OCO2,inactive,–
Cc1ccc2c(c1)N(CC(=O)NCCCN1CCCCC1)C(=O)c1cccnc1O2,inactive,–
COC(=O)c1ccc(N2CCOCC2)c(NC(=O)c2ccc3c(c2)OCCO3)c1,inactive,–
OC(c1ccc(Cl)cc1)C(CN1CCOCC1)c1ccccc1 (stereo not given),2.33 µM (active),–
COCCNC(=O)CN(C(=O)CCC(=O)Nc1cc(C)on1)c1ccc(C)cc1C,inactive,–
CCCN(CC(=O)Nc1ccccc1C)C(=O)c1ccc2[nH]c3c(c2c1)CC(C)CC3 (stereo not given),10.4 µM (active),–
CC(=O)c1c(C)oc2ccc(NS(=O)(=O)c3ccccc3)cc12,inactive,–
COc1ccc(N2CCN(C(=O)c3ccc(N4CCCCS4(=O)=O)cc3)CC2)cc1,inactive,–
CCN(CC)c1ccc([N+](=O)[O-])cc1C(=O)O,inactive,–
COCCN1C(=O)C(=O)/C(=C(/O)c2ccc(S(=O)(=O)N3CCOCC3)cc2)C1c1ccc(O)c(OC)c1 (stereo not given),inactive,–
CC(C)(C)c1csc(NC2=NS(=O)(=O)c3ccccc32)n1,inactive,–
Cc1ccc(NS(=O)(=O)c2ccc3c(c2)oc(=O)n3C)c(C)c1,inactive,–
CC1CCCN(CC(O)COCc2ccccc2)C1 (stereo not given),inactive,–
Cc1c(C(=O)NCCN(C)C)oc2ccc(S(=O)(=O)N3CCCC3)cc12,inactive,–
CC(=O)c1c(C)[nH]c(C(=O)COc2ccc3c(C)cc(=O)oc3c2)c1C,inactive,–
CCOC(=O)c1[nH]c2c(c1-c1ccccc1)C(=O)CC(c1ccc(Cl)cc1)C2 (stereo not given),inactive,–
COc1cc([C@H](Cc2ccccc2)NC(C)=O)oc(=O)c1,9.28 µM (active),–
Cc1ccc(CN2CCCC(C(=O)c3ccc4c(c3)OCO4)C2)cc1C (stereo not given),inactive,–
CCN(CC)c1ccc2c(Nc3ccccc3)c(C=O)c(=O)oc2c1,inactive,–
CC(Oc1ccc(Br)cc1)C(=O)NCC(c1ccco1)N1CCCCC1 (stereo not given),11.7 µM (active),–
COc1cccc(C(=O)OCc2cc(=O)oc3c(C)c(C)ccc23)c1OC,inactive,–
O=C(NC(Cc1ccccc1)C(=O)O)/C(=C\c1ccccc1)NC(=O)c1ccco1 (stereo not given),inactive,–
CN(C)S(=O)(=O)c1cccc(NC(=O)Cc2ccsc2)c1,inactive,–

SMILES,Potency,"activity change, negative = inhibition"
Cc1cc(C)n(-c2ccc(NC(=O)C3CCCCN3C(=O)c3cccs3)cc2)n1 (stereo not given),inactive,–
CC1(C)CC(=O)C=C(Nc2ccccc2)C1,inactive,–
CC(C)(C)NC(=O)NCc1ccco1,inactive,–
COc1ccc(CCNC(=O)CN2CCC(n3nnc4cc(F)ccc43)CC2)cc1OC,7.38 µM (active),–
COc1cc(OC)cc(-c2c(-c3ccc(F)cc3)c3cc(-c4ccc5cc[nH]c5c4)ccc3n2C)c1,5.22 µM (active),–
Cc1cc(C(=O)NC2CCN(Cc3ccccc3)CC2)n[nH]1,inactive,–
O=C(CNS(=O)(=O)c1ccccc1)N1CCN(C(=O)c2ccco2)CC1,inactive,–
COc1ccc(NC(=O)Cn2nnc(C(=O)NCCc3ccc(OC)c(OC)c3)c2N)cc1,inactive,–
CCN(c1ccccc1)S(=O)(=O)c1cccc(C(=O)O)c1,inactive,–
O=C(COC(=O)C1CCN(S(=O)(=O)c2ccc3c(c2)OCCO3)CC1)Nc1ccccc1OC(F)F,inactive,–
O=[N+]([O-])c1ccc2c(c1)Nc1nc3ccccc3nc1N2,inactive,–
CSc1ccccc1C(=O)OCC(=O)N1CCN(C(C)=O)CC1,inactive,–
O=C(Nc1ccccc1)N1CCC(C(=O)N2CCN(Cc3ccccc3)CC2)CC1,inactive,–
CN(C)CCn1c2c(c(SCC(=O)Nc3ccccc3C(F)(F)F)nc1=O)CCCC2,inactive,–
Cc1nc(NNC(=O)c2ccccc2)cc(-c2ccccc2)n1,inactive,–
CCCCn1c(N)c(N(CC)C(=O)c2ccccc2C(F)(F)F)c(=O)[nH]c1=O,inactive,–
CC(Sc1nnc(CNC(=O)c2ccccc2F)n1C)C(=O)Nc1nccs1 (stereo not given),inactive,–
Cc1c(C(=O)NC(C)C2CC3CCC2C3)cccc1[N+](=O)[O-] (stereo not given),inactive,–
O=C(C1CCN(Cc2ccc(Cl)cc2)CC1)N1CCN(Cc2ccc3c(c2)OCO3)CC1,inactive,–
CC(CCc1ccccc1)NCC(O)c1cccc([N+](=O)[O-])c1 (stereo not given),0.233 µM (active),–
CC1CC(C)CN(C(=O)COC(=O)c2ccc3ncsc3c2)C1 (stereo not given),inactive,–
COc1ccccc1C(=O)Nc1cccc(C(=O)N2CCOCC2)c1,inactive,–
COc1cc(C(=O)NNC(=O)CN2C(=O)NC3(CCCC3)C2=O)cc(OC)c1OC,inactive,–
COc1cc(Cl)ccc1OCc1cc(C(=O)N(C)CCc2c(C)n[nH]c2C)no1,inactive,–
COc1ccc(NC(=O)c2cc(-c3cc(OC)c(OC)c(OC)c3)nc3ccccc23)c(OC)c1,5.22 µM (active),–
Cc1ccc(Cn2c(C)nc3c(c2=O)c2nc4ccccc4nc2n3Cc2ccco2)cc1,5.86 µM (active),–
O=C(N/N=C/c1cccc(OCc2ccccc2)c1)c1ccc(Br)o1,9.28 µM (active),–

SMILES,Potency,"activity change, negative = inhibition"
Cc1noc(C)c1CSCC(=O)Nc1ccc(Br)cc1Cl,inactive,–
Cc1cc(C)nc(-n2nc(C)cc2NC(=O)c2ccc(F)cc2F)n1,10.4 µM (active),–
COCCCNC(=S)N(CCN(C)C)Cc1cc2cc3c(cc2[nH]c1=O)OCCO3,inactive,–
Cc1c(C)c2cc3c4c(oc3c(C)c2oc1=O)CCCC4,inactive,–
COC(=O)C[n+]1cccc2ccccc21,inactive,–
CCn1c(O)c(N=NC(=O)c2cccc(S(=O)(=O)N3CCCCC3)c2)c2ccccc21,11.7 µM (active),–
Cc1cc(Br)ccc1NC(=O)CN(C)C(=O)CN1C(=O)NC2(CCCC2)C1=O,inactive,–
CCOC(=O)c1c(C)[nH]c(C)c1S(=O)(=O)N(C)CC(=O)Nc1ccccc1C,inactive,–
CC(C)c1c(C(=O)N/N=C/c2ccccc2C(=O)O)nnn1-c1nonc1N,inactive,–
O=C1c2ccccc2C2=Nc3ccccc3SC(c3ccccc3F)C12 (stereo not given),0.329 µM (active),–
NC(=O)Cn1cc(/C=N\NS(=O)(=O)c2ccccc2)c2ccccc21,inactive,–
CCOC(=O)c1ccccc1C(=O)N1CCOCCOCCOCC1,inactive,–
CN(C)CC/C=C1\c2ccccc2CSc2ccccc21,10.4 µM (active),–
CSc1ccccc1NC(=O)c1ccc2c(c1)CCN2S(C)(=O)=O,inactive,–
CC(=O)N1CCN(CC(C)(C)NS(=O)(=O)c2ccc(C)cc2)CC1,inactive,–
Cc1nnc(NC(=O)c2ccc3nccnc3c2)s1,inactive,–
CC#CC[N+](C)(C)CCCCCC,10.4 µM (active),–
OC(COc1cccc2ccccc12)CN1CCN(c2ccccn2)CC1 (stereo not given),inactive,–
CCc1ccc(C(=O)NN=C2CCCCCC2)s1,inactive,–
CCOC(=O)c1c(CN(C)C)n(-c2ccccc2)c2cc(Br)c(O)cc12,1.17 µM (active),–
COc1ccc(S(=O)(=O)N2CCCCC2)cc1NC(=O)c1cc([N+](=O)[O-])ccc1N1CCOCC1,9.28 µM (active),–
O=C(O)C1CCC(CNS(=O)(=O)c2ccc(Br)cc2)CC1 (stereo not given),inactive,–
CCOC(=O)c1cc(Sc2ccccc2N)cc(C(=O)OCC)n1,0.147 µM (active),–
COc1ccc(NS(=O)(=O)c2ccc(F)cc2F)cn1,inactive,–
